Measurements: the supplement of paper PMC10681739

How the values were obtained:
RUNX1 [1] = target: RUNX1 (UniProt Q01196); assay: RUNX1 binding intensity (PBM fluorescence), RUNX1 alone (arbitrary fluorescence units); higher = stronger binding; conditions: RUNX1 concentration 2 nM; ETS1 concentration 0 nM
Description: (§1)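 Cooperative gcPBM on 36-bp genomic probes with neighbouring ETS1 and RUNX1 sites. Recombinant human RUNX1 (2 nM) was incubated alone or with ETS1 (25 nM) and detected with anti-RUNX1 antibody plus Alexa488 secondary. Values are medians over 4 replicate spots; the RUNX1+ETS1 data were normalised to the RUNX1-only data. The probes sit in constant array flanks that are not printed.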

RUNX1 [2] = target: RUNX1 (UniProt Q01196); assay: RUNX1 binding intensity (PBM fluorescence) in presence of ETS1, normalised to RUNX1-only experiment (arbitrary fluorescence units); higher = stronger binding; conditions: RUNX1 concentration 2 nM; ETS1 concentration 25 nM
Description: as §1
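Wherever RUNX1 binding intensity (PBM fluorescence) in presence of ETS1, normalised to RUNX1-only experiment is given: Full-length recombinant human ETS1 or RUNX1 bound to double-stranded 36-bp genomic probes on microarrays, detected by protein-specific primary antibody and Alexa488 secondary, spot fluorescence as median of four replicate spots.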
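Wherever RUNX1 binding intensity (PBM fluorescence), RUNX1 alone is given: Full-length recombinant human RUNX1 bound to double-stranded 36-bp genomic probes on a high-density microarray, scored as Alexa488 fluorescence per spot via anti-RUNX1 antibody, median of four replicate spots.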

Chain of RUNX1 (Q01196 whole entry): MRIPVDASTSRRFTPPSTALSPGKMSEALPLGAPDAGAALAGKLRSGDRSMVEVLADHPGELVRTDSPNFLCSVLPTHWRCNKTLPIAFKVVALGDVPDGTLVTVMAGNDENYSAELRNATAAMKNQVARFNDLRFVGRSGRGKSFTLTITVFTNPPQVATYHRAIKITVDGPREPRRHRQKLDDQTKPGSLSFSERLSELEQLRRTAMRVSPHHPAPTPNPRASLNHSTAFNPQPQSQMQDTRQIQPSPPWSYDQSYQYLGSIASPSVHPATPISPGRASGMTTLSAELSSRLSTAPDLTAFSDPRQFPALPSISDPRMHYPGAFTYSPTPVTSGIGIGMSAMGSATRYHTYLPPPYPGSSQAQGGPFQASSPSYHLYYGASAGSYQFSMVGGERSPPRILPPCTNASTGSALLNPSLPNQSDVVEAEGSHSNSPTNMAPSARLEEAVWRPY

Sequence	RUNX1 binding intensity (RUNX1 [1])	RUNX1 binding intensity (RUNX1 [2])
GCCAAGGCCTTCCGCCGAGTTGGTTTTTGGGTTGTT	867	952
CCATGCACAACAGGATGTGGTTAGACAGTCAAAATT	875	11900
CCCTTCCTGTGAGGGAGGTTCCAGTTCCCACAGCGG	782	1670
TTAGAGCTGACATCCTTGCGGTCCACAGCCTCCAAA	961	1090
ATGTCAGGAAGAGGCTCAGGGCTGTGGTTTCTCTGT	979	1070
CTGACGCATTTCCGGCCTTTGCGGTTGATCGGTCAT	4410	18100
AAGACACCAACGCTCGGAAACCGCCAGACACCAACG	945	916
GCTAACGGAACCAGCACGCGGCCACCGCAGGAACCT	853	869
GGGATCCTTCCGCTCCGGGTTAACCCCGACCGCGCC	795	1620
CGAACTCCCGTCCGGCCGCGCCCGCAGCCCGCCGCC	960	1130
CTGGGCGTGGGCTTCCTGCGGCTGAGTGGCAGCTTC	740	997
TCCGCCCGCGGATGCTGAGAACCGCAGCTGCACAAG	948	827
CCAGTGCAGAAACATCCCTCCTGCCGCAGCTTTGTC	1020	896
AGAGGCAGTTCCGGGGTGGGAACCGCGCGGAGCTTT	687	1220
CAGCCTTGCCGGAAGGCAGAGTTTGTGGTCAGACCG	1330	2500
ACGAGAGTCTAGAGGAAACCAACCCGCAACTCACTG	892	868
CAGACACCAACGCTCGGAAACCGCCAGACACCAAGG	1030	888
GGGCGGAAGGGGTTCGCACGCCAAGAACCGCCATGC	855	683
CACCCTGCCACTTCCCTAAACTCCCCGCACAGGCCG	1640	2140
GGCGGGGCATCCGGCAGCACCGCCTGCGGGCGCCCG	667	1070
CTTTCTGGTTTCCTTCCTTTTTGGTTTTGGTTTCAT	1630	2830
